# From PubChem BioAssay (NCATS)
# Inconclusive results are not listed. Entries that show only a call come without a potency. Calls of active or inactive are those of the source. Unless noted, calls follow the shape of the dose curve; as a rule, active = well fitted curve in the direction sought with a large enough effect; inconclusive = small, poorly fitted or top-dose-only effect, or another doubt; inactive = no such curve, though single readings can be large; an effect the other way counts as inactive or inconclusive.
# Assays:
# [1] = molecular target: Calcium and integrin-binding protein 1 (Homo sapiens) (UniProt Q99828); assay: Primary qHTS for Identification of Calcium Integrin Binding Protein 1 (CIB1) Competitor (AID 1508620);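 also: GST tagged CIB1 binding a fluorescein labelled alphaIIb integrin peptide tracer; top concentration of the series differs between compounds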
# Sequence of Calcium and integrin-binding protein 1 (Homo sapiens) (Q99828 whole entry, looked up): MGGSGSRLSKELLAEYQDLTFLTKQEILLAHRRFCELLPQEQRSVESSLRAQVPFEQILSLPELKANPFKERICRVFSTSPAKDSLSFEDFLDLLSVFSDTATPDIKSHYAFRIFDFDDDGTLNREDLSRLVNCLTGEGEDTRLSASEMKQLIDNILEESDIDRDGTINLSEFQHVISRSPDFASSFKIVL
# How it was run: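 CIB1-GST (1 uM final) and compound incubated 15 min at room temperature before adding FITC-alphaIIb peptide tracer (100 nM final). Competition for binding read by fluorescence polarization (ex 480, em 540) after another 15 min at room temperature.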
# [2] = molecular target: Cytochrome P450 2D6 (Homo sapiens) (UniProt P10635); assay: Cytochrome P450 family 2 subfamily D member 6 (CYP2D6) small molecule antagonists: luciferase biochemical (cell-free) qHTS assay (AID 1645840; active = well fitted curve in the direction sought with a large enough effect in the repeat runs; an effect the other way counts as inactive or inconclusive; also: nearly all actives have a fitted effect of over 55% in size; also: potency is read from the fitted curve at half-maximal effect)
# Sequence of Cytochrome P450 2D6 (Homo sapiens) (P10635 whole entry, looked up): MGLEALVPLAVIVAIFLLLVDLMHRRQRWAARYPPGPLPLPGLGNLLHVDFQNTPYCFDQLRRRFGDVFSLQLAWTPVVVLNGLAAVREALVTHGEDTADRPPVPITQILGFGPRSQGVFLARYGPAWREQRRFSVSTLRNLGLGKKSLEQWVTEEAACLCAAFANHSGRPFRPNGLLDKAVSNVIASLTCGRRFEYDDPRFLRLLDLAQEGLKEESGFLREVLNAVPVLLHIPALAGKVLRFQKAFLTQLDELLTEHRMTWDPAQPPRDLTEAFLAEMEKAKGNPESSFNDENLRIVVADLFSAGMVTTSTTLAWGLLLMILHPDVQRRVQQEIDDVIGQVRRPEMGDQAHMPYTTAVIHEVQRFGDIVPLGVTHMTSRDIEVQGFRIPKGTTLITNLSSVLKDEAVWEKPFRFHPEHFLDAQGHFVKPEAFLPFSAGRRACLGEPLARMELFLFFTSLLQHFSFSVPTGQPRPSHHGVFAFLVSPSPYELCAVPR
# How it was run: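 P450-Glo luminescent screen: recombinant CYP2D6 enzyme–proluciferin substrate mix preincubated with compound 10 min at room temperature, then NADPH regeneration added for 1 h at room temperature. Detection reagent added for 20 min; luciferin light read as relative luminescence units.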
# [3] = Primary qHTS for inhibitors of nuclear receptor binding SET domain protein 2 (NSD2) in an isogenic RCH-ACV NSD2 p.E1099K mutant (9B) (AID 1645876); also: nearly all actives have a fitted effect of over 70% in size; also: potency is read from the fitted curve at half-maximal effect
# [4] = Primary qHTS for inhibitors of nuclear receptor binding SET domain protein 2 (NSD2) in an RCH-ACV wild type WT cells (2C) (AID 1645877); also: nearly all actives have a fitted effect of over 70% in size; also: potency is read from the fitted curve at half-maximal effect
# [5] = molecular target: Catechol O-methyltransferase (Homo sapiens) (UniProt P21964); assay: Confirmatory Screen for Target Class Profiling of Small Molecule Inhibitors of Methyltransferases (AID 1745852); conditions: MTase-Glo luminescence, SAH detection, recombinant enzyme; measured here: COMT max response; stronger effect = lower value
# Sequence of Catechol O-methyltransferase (Homo sapiens) (P21964 whole entry, looked up): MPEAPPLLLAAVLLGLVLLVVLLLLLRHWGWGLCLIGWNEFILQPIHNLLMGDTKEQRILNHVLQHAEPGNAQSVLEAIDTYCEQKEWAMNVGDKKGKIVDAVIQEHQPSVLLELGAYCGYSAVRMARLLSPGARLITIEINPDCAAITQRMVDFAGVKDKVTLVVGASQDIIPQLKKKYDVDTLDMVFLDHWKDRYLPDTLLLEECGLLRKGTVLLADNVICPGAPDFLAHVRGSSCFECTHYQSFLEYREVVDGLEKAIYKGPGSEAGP
SMILES,Potency [1],Potency [2],Potency [3],Potency [4],activity [5]
COc1cc2nc(N3CCC(N4CCCCC4)CC3)nc(NC3CCCCCC3)c2cc1OC,inactive,7560 nM (active),2300 nM (active),2300 nM (active),-39.3%
O=S(=O)(NCC1CC1)c1ccc(Nc2nccc(N3CCCc4cc(O)ccc43)n2)cc1,inactive,8490 nM (active),1150 nM (active),1150 nM (active),–
COc1cc2ncnc(Nc3cccc(O)c3)c2cc1OC,inactive,inactive,2900 nM (active),3250 nM (active),–
CC(NC(=O)CCc1nc2ccccc2c(=O)[nH]1)c1ccccc1 (centres undefined),inactive,inactive,inactive,inactive,–
N#Cc1ccc(C(=O)N2CCC3(CC2)N=C(N)c2c(F)ccc(F)c2N3)cn1,inactive,15100 nM (active),inactive,inactive,–
COc1ccc(N2CCOCC2)c2sc(NC(=O)N3CCC(C)(O)CC3)nc12,inactive,16900 nM (active),inactive,inactive,–
CC(C)(F)C[C@@H](N[C@@H](c1ccc(-c2ccc(S(C)(=O)=O)cc2)cc1)C(F)(F)F)C(=O)NC1(C#N)CC1,inactive,2680 nM (active),inactive,inactive,–
O=C1CC2(CCCC2)[C@H](O)C(=O)N1CCCCN1CCN(c2ncccn2)CC1,inactive,12000 nM (active),inactive,inactive,–
O=C(O)[C@H](Cc1ccc(Nc2nccc3ccncc23)cc1)NC1=C(Br)C(=O)C12CCCCC2,inactive,inactive,inactive,inactive,–
Cc1ncc(CCCN(C)C)cc1Nc1ncc2c(n1)-c1ccc(C(F)(F)F)cc1NC(=S)C2,inactive,13500 nM (active),91.6 nM (active),129 nM (active),-3.05%
C[C@@H]1COCCN1c1cc(C2(S(C)(=O)=O)CC2)nc(-c2cccc3[nH]ccc23)n1,inactive,inactive,515 nM (active),459 nM (active),–
Cc1cc(OCc2nc(-c3ccccc3Cl)cs2)ccc1OCC(=O)O,inactive,inactive,inactive,inactive,–
CN[C@H](C(=O)N[C@H](C(=O)N(C)[C@H](/C=C(\C)C(=O)O)C(C)C)C(C)(C)C)C(C)(C)c1ccccc1,inactive,inactive,inactive,inactive,–
